# The source made the active and inactive calls.
# Columns and labels:
# [1] = tested on: PRMT1 (protein arginine N-methyltransferase 1); experiment: small molecules binding arginine methyltransferase PRMT1 – biochemical, small-molecule microarray, 635 nm fluorescence, primary screen (AID 1088); details: higher = more signal;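 also: binding of Prmt1 protein to compounds spotted on small-molecule microarray slides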
# [2] = growth effects on S. cerevisiae YJM789 – YJM789 clinical isolate, OD600, 24 h, basal, primary screen (AID 1089); details: higher = more signal, called active from +8 up or from −8 down;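 also: growth of clinical yeast isolate S. cerevisiae YJM 789 seeded 1000 cells per well; test concentration not given here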
# [3] = S. pombe growth modifiers, basal conditions – strain 972, OD600, 24 h, no modulator, primary screen (AID 1090);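 also: basal condition with compound alone and no growth modifier present; test concentration not given here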; details: S. pombe 972 growth, higher = more signal, called active from +8 up or from −8 down
# [4] = budding yeast growth modifiers under rapamycin – strain BY4716, OD600, 96 h, primary screen (AID 1091); also: test concentration not given here; details: S. cerevisiae BY4716 + rapamycin, higher = more signal, called active from +8 up or from −8 down
# [5] = molecular target: Torsin-1A-interacting protein 2 (Homo sapiens) (UniProt Q8NFQ8); experiment: small molecules binding lysate-expressed LULL1 – cell lysate, human LULL1 lysate, 635/667 nm fluorescence, primary screen (AID 1092); details: small-molecule microarray, hLULL1 lysate binding, 635 nm fluorescence; higher = more signal;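 also: probe is lysate of COS7 cells overexpressing human LULL1; score merges per-feature 667 nm fluorescence with signal-to-noise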
# Sequence of Torsin-1A-interacting protein 2 (Homo sapiens) (Q8NFQ8 whole entry, looked up): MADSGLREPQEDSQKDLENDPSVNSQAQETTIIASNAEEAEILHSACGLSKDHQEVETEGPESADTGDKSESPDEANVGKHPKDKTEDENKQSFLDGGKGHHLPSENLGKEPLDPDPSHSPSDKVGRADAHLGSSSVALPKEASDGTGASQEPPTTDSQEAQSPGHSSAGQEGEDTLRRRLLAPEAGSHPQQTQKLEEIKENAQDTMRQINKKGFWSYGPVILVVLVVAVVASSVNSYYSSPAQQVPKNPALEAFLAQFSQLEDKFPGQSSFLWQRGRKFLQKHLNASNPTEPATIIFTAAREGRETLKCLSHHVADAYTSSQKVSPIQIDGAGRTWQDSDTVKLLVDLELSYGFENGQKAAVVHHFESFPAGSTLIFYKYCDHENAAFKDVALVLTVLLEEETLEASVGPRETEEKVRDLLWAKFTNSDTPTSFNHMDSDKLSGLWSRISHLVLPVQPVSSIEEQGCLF
# [6] = optical density change of DRC41 E. coli – strain DRC41, OD650, 24 h, E. coli filamentation project, primary screen (AID 1093);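 also: MC1000 strain lacking acrAB efflux and sulA so SOS filamentation is blocked; test concentration not given here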; details: E. coli DRC41 growth, higher = more signal, called active from +8 up or from −8 down
# [7] = probe aLefty2 binding to arrayed compounds – biochemical, biotinylated probe, 635/667 nm fluorescence, primary screen (AID 1094); details: small-molecule microarray, higher = more signal;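 also: score merges spot fluorescence near 667 nm with spot signal-to-noise ratio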
# [8] = tested on: Noggin (protein binding on small-molecule microarray); experiment: small molecules binding Noggin protein – biochemical, 635/667 nm fluorescence, primary screen (AID 1095); details: 635 nm fluorescence, higher = more signal;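 also: score merges 667 nm feature fluorescence with signal to noise over triplicate slides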
# [9] = molecular target: Neurogenic locus notch homolog protein 3 (Homo sapiens) (UniProt Q9UM47); experiment: small molecules binding NOTCH3 protein – biochemical, 635/667 nm fluorescence, primary screen (AID 1096); details: small-molecule microarray, 635 nm fluorescence, higher = more signal
# Sequence of Neurogenic locus notch homolog protein 3 (Homo sapiens) (Q9UM47 whole entry, looked up): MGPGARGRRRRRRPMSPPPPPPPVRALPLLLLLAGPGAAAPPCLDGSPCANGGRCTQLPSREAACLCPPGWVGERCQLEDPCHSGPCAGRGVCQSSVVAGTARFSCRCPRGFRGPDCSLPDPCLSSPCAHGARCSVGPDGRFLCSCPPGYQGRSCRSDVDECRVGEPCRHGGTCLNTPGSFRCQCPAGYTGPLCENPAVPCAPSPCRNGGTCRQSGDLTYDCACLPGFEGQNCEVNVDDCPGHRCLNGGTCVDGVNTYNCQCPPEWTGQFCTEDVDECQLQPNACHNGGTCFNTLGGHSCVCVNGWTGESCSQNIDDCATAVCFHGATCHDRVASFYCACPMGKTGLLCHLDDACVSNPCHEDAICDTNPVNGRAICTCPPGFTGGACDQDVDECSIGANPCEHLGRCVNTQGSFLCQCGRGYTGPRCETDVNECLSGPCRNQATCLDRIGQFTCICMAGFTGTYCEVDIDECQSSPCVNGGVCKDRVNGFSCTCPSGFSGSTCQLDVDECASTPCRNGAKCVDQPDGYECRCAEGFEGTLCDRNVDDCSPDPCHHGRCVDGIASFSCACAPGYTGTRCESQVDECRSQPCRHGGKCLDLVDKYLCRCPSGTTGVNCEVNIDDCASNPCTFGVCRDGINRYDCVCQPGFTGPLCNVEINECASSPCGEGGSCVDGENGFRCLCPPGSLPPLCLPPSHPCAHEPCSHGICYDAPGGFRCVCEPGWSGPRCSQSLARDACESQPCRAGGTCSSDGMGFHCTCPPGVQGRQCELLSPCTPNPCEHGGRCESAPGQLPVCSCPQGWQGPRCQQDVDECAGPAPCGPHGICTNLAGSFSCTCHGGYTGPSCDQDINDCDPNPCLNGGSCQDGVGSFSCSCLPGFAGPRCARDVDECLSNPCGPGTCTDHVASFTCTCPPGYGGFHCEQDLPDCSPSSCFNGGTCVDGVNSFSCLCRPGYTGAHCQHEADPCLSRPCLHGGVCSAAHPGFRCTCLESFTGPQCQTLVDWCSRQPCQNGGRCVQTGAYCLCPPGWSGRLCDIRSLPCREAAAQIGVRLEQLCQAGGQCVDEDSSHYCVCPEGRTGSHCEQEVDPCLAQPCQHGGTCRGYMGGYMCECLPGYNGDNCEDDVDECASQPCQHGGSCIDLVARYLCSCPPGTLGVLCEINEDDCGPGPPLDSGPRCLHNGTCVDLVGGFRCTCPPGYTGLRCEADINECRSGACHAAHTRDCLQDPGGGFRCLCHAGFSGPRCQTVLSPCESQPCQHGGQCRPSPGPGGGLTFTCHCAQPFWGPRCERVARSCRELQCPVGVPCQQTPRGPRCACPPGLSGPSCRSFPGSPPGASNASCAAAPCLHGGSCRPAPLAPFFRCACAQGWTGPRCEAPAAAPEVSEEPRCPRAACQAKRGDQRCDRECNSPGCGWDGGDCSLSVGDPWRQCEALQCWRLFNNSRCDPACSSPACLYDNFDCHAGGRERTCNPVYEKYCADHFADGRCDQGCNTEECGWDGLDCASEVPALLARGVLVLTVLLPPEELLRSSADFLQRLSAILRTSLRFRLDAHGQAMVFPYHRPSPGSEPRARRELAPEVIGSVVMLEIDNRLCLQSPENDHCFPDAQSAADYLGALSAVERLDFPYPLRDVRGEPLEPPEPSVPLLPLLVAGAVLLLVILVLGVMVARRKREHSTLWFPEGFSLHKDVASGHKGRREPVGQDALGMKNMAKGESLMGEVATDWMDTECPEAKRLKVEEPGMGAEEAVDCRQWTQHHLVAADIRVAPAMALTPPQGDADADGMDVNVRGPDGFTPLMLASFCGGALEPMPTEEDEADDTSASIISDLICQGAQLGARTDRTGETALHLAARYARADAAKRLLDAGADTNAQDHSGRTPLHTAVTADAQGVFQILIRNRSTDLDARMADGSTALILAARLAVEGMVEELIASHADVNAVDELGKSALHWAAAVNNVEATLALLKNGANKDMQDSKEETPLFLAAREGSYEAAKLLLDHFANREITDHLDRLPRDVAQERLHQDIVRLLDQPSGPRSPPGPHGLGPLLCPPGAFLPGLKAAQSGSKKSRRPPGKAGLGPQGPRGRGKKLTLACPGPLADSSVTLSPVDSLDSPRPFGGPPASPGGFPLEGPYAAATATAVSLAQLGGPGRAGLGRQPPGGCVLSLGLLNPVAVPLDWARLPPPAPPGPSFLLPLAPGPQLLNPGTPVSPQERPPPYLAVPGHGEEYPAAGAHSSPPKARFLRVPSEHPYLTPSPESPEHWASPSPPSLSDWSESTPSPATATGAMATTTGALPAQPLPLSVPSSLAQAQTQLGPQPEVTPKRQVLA
# [10] = probe aEGFR binding to arrayed compounds – biochemical, biotinylated probe, 635/667 nm fluorescence, primary screen (AID 1097); details: small-molecule microarray, higher = more signal;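 also: probe is a biotinylated anti-EGFR antibody binding compounds printed on slides; score combines fluorescence near 667 nm and signal to noise of each spot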
# [11] = tested on: Plasmodium falciparum Sir2 (PF13_0152, Sir2A); experiment: Plasmodium falciparum Sir2A binding compounds – biochemical, small-molecule microarray, 635 nm fluorescence, primary screen (AID 1098); details: fluorescence 635 nm, higher = more signal;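 also: score merges spot fluorescence intensity with its signal-to-noise ratio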
# [12] = probe aDKK1 binding to arrayed compounds – biochemical, biotinylated probe, 635/667 nm fluorescence, primary screen (AID 1099); details: small-molecule microarray, higher = more signal;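 also: score merges 667nm spot fluorescence with signal to noise across triplicate slides; reference of the scale not given here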
# [13] = probe aCHRDL2 binding to arrayed compounds – biochemical, biotinylated probe, 635/667 nm fluorescence, primary screen (AID 1100); details: small-molecule microarray, higher = more signal
# [14] = change in splice reporter luminescence, either direction, cell-based, HEK293, spliceosome inhibition project, primary screen (AID 1101); details: HEK293 splicing luciferase reporter, 24 h, higher = more signal, called active from +8 up or from −8 down;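 also: HEK293 cells carrying a splicing-competent luciferase reporter gene; test concentration not given here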
# [15] = molecular target: Fibroblast growth factor 10 (Homo sapiens) (UniProt O15520); experiment: compounds binding fibroblast growth factor 10 – biochemical, small-molecule microarray, 635 nm fluorescence, primary screen (AID 1102); details: FGF10 binding, fluorescence 635 nm, higher = more signal
# Sequence of Fibroblast growth factor 10 (Homo sapiens) (O15520 whole entry, looked up): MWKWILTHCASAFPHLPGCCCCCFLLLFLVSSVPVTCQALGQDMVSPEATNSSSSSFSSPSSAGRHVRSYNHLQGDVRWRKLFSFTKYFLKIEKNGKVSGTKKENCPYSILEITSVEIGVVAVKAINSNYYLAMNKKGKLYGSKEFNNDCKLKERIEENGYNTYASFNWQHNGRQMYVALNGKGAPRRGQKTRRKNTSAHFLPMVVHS
# [16] = tested on: glycogen synthase kinase-3 (GSK3A per assay name; protocol says GSK3B); experiment: compounds binding glycogen synthase kinase-3 – biochemical, small-molecule microarray, 635 nm fluorescence, GSK3A, primary screen (AID 1103); details: fluorescence 635 nm, higher = more signal; also: the record names both GSK3A and GSK3B
# [17] = molecular target: Epidermal growth factor receptor (Homo sapiens) (UniProt P00533); experiment: compounds binding epidermal growth factor receptor – biochemical, small-molecule microarray, 635 nm fluorescence, primary screen (AID 1104); details: EGFR binding, higher = more signal;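 also: score merges 667 nm emission intensity with spot signal to noise over triplicate slides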
# Sequence of Epidermal growth factor receptor (Homo sapiens) (P00533 whole entry, looked up): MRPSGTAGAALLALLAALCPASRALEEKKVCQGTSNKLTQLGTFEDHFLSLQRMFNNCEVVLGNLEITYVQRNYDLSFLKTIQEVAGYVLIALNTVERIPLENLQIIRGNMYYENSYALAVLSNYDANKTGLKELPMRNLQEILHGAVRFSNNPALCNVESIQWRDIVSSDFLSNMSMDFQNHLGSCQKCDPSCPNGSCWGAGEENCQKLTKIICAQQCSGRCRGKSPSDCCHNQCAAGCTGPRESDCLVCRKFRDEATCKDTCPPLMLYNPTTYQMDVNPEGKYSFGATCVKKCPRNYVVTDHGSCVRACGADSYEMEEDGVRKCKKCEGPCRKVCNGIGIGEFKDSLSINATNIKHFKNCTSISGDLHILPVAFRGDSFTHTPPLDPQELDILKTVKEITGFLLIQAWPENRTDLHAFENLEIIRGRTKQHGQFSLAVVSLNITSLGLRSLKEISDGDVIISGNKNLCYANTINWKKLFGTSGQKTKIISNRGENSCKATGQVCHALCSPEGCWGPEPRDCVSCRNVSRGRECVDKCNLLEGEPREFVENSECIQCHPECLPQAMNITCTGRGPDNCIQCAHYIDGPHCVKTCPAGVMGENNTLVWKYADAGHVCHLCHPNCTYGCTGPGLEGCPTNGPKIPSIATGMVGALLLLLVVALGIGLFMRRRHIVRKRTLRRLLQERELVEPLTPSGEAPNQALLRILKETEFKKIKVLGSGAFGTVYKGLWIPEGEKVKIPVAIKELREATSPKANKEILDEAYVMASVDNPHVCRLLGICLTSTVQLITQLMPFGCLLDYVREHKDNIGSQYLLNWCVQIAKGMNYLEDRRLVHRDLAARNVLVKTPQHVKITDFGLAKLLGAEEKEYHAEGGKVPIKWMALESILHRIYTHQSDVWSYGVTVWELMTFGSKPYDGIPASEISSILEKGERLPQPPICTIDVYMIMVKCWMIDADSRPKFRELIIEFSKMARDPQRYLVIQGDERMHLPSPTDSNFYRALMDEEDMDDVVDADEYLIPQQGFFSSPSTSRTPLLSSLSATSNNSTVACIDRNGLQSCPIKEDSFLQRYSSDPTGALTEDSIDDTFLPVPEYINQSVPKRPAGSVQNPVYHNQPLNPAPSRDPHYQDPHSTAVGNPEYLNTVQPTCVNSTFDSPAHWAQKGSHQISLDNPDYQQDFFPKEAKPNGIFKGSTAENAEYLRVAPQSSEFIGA
# [18] = molecular target: Follistatin-related protein 3 (Homo sapiens) (UniProt O95633); experiment: compounds binding follistatin-related protein 3 – biochemical, small-molecule microarray, 635 nm fluorescence, primary screen (AID 1105); details: FSTL3 binding, higher = more signal;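 also: score merges emission near 667 nm and signal to noise per printed spot across three slides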
# Sequence of Follistatin-related protein 3 (Homo sapiens) (O95633 whole entry, looked up): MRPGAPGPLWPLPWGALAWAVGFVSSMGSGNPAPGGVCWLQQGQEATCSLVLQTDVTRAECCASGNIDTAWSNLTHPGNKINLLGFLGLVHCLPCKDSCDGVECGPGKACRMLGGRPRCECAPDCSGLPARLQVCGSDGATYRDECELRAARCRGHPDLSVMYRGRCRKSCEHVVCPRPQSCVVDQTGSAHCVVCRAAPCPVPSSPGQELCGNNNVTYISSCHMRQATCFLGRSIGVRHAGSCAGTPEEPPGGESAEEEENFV
# [19] = molecular target: Dickkopf-related protein 1 (Homo sapiens) (UniProt O94907); experiment: small molecules binding DKK1 protein – biochemical, small-molecule microarray, 635 nm fluorescence scan, primary screen (AID 1106); details: higher = more signal;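 also: score merges emission near 667 nm with signal to noise over three replicate slides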
# Sequence of Dickkopf-related protein 1 (Homo sapiens) (O94907 whole entry, looked up): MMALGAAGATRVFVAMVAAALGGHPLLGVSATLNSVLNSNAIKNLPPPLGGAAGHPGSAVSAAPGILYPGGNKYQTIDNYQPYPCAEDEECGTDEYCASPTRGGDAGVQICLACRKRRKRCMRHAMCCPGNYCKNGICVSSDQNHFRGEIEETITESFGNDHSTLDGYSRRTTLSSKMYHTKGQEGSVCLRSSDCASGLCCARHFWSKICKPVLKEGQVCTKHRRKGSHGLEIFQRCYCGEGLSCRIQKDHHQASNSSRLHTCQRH
# [20] = tested on: Inhibin beta A chain (activin A); experiment: small molecules binding activin A – biochemical, small-molecule microarray, 635 nm fluorescence scan, primary screen (AID 1107); details: INHBA, higher = more signal;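 also: mouse activin A protein probed at 4.33 µg/mL on printed slides; score merges bound-protein fluorescence near 667 nm with spot signal-to-noise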
Compound,composite z-score [1],z-score [2],z-score [3],z-score [4],composite z-score [5],z-score [6],composite z-score [7],composite z-score [8],composite z-score [9],composite z-score [10],composite z-score [11],composite z-score [12],composite z-score [13],z-score [14],composite z-score [15],composite z-score [16],composite z-score [17],composite z-score [18],composite z-score [19],composite z-score [20]
CC(C)N1C(=O)c2ccccc2[C@@H](C(=O)NCC(F)(F)F)[C@@H]1c1ccc(CO)cc1,-0.57,0.125 (inactive),-0.637 (inactive),0.0898 (inactive),0.952,-0.199 (inactive),-0.117,0.157,-0.59,-0.123,0.861,-0.0674,0.53,0.655 (inactive),-0.746,-0.871,-0.318,-0.464,-0.459,0.935
C=C(CCCC)/C(=C/C[C@H](OC(=O)c1ccncc1)c1cccc(OCCO)c1)c1cnc2ccccc2c1,1.53,-0.664 (inactive),-0.968 (inactive),8.23 (active),2.52,-0.268 (inactive),-0.121,0.869,1.13,-0.065,1.15,-0.138,-0.303,0.223 (inactive),0.853,0.783,0.463,1.28,0.483,1.6
O=C(NCc1ccccc1)[C@@H]1c2ccccc2C(=O)N(Cc2ccc(OC(F)(F)F)cc2)[C@H]1c1ccc(CO)cc1,0.594,-0.347 (inactive),-0.753 (inactive),-0.574 (inactive),2.62,0.301 (inactive),-0.128,-0.262,-0.577,0.148,1.34,0.658,-0.0614,-1.19 (inactive),-0.354,0.37,-0.942,-0.88,-0.808,-0.187
CN1C(=O)C2C(C1=O)C1C=C(c3ccc(CO)cc3)C2C(C2CC2)N1C (stereo not given),-0.346,0.724 (inactive),-1.36 (inactive),2.59 (inactive),0.956,0.689 (inactive),-0.209,0.102,-0.414,-0.229,0.028,-0.152,0.0977,-0.0431 (inactive),0.192,0.249,0.35,-0.463,-0.143,0.304
O=C(NC1CC1)[C@@H]1c2ccccc2C(=O)N(Cc2ccc(OC(F)(F)F)cc2)[C@H]1c1ccc(CO)cc1,0.696,-0.112 (inactive),-0.636 (inactive),-1.51 (inactive),1.76,0.577 (inactive),-0.0943,0.818,0.377,-0.0679,0.572,-0.082,0.111,-0.599 (inactive),0.567,-0.589,0.0972,0.301,0.864,0.301

# Reference: PubChem BioAssay
